Screening results deposited in PubChem by National Center for Advancing Translational Sciences (NCATS).
Only some compounds are listed: those with a hit (about 21% of all), similar ones and a draw of the others.
Shiga inhibitor: blocks Shiga toxin action in Vero cells. Vero cells, Shiga toxin protein synthesis inhibition reporter. inhibition, % at 38.7 µM. actives 9.2% (n = 290,000); in the data active = inhibition mostly above about 28%, no sharp cut-off; inactive = mostly below about 43%; also: 0% is about no effect
Pf growth 96h: P. falciparum growth inhibition at 96 hours; P. falciparum luciferase reporter growth, 96 h; AID 504834; actives 6.9% (n = 320,000); Potency, µM (top dose mostly 28.7 µM), for the others: at the top dose activity change, negative = inhibition, actives largely listed as inhibitors; also: potency is read from the fitted curve at half-maximal effect; % is scaled to controls: 0 for no effect and ±100 for the full control effect
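96 h incubation, 37 C, 5% CO2, of luciferase-reporter P. falciparum-infected RBCs (2% hematocrit, 0.05% parasitemia final) with test compounds; endpoint luminescence.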
Cycloheximide cs: affects cycloheximide protein synthesis inhibition readout, counter-screen. cell reporter, cycloheximide protein synthesis inhibition counterscreen. max response, %. actives 12% (n = 300,000). AID 2314; in the data active = max response mostly above about 13%, no sharp cut-off; inactive = mostly below about 14%; also: read at 38.3 µM for the half of the compounds with a filed dose; 0% is about no effect
Pf growth 48h: inhibits P. falciparum growth in the first generation, 48 h. actives 5.9% (n = 310,000). Potency, µM (titrated, usually from 28.7 µM), without a hit: at the highest dose activity change, negative = inhibition, hits mostly inhibitors. P. falciparum luciferase growth in erythrocytes, 48 h; also: potency is read from the fitted curve at half-maximal effect; % is scaled to controls: 0 for no effect and ±100 for the full control effect
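Luciferase-expressing parasites in RBCs, 2% Hct / 0.1% parasitemia final; RPMI 1640 + 0.5% Albumax; 37 C, 5% CO2, one generation; luminescence read-out, lower signal = inhibition.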
The depositor's hits bear a star; i = inactive; ? = inconclusive; . = no result given; [ ] = remark or other dose. Unless noted, calls follow the shape of the dose curve; as a rule, active = well fitted inhibition curve with a large enough effect; inconclusive = small, poorly fitted or top-dose-only effect, or another doubt; inactive = no such curve, though single readings can be large or run the other way.

SMILES	Shiga inhibitor	Pf growth 96h	Cycloheximide cs	Pf growth 48h
Cc1cccc(OCc2ccc(C(=O)N3CCOCC3)o2)c1	7.3	-2.2%	4.7	20.8%
Cc1cc(C)cc(NC(=O)NCC(O)COc2ccc([N+](=O)[O-])cc2)c1 (stereo not drawn)	-3.1	?	5.2	?
CCN1CCCC1CNC(=O)C(=O)Nc1ccccc1 (stereo not drawn)	85.6*	?	29.4*	95.8%
COc1ccc(-c2cc3ccccc3oc2=O)cc1NC(=O)c1ccc(Br)o1	9.4	-2.1%	13.6	16.7%
COC(=O)CN(c1ccccn1)S(=O)(=O)c1ccccc1	28.1	2.33µM*	-0.5	22.8%
COc1cc(NC(=O)c2cc(C)no2)cc(OC)c1OC	-2.4	21.8%	-3.3	8.9%
COc1ccc(NC(=O)CCCc2ccccc2)cc1OC	89.3*	141.1%	53.9*	95.6%
C=CCn1c2ccccc2c(=O)c2cc(C#CC3(O)CCCCC3)ccc21	54.9*	?	43.7*	141.7%
Cc1ccccc1-c1cccc([C@@H]2C[C@H]3CN(Cc4cccnc4)C(=O)[C@]34CCCN24)c1	-5.7	?	-3.2	?
Cc1cc(C)cc(C(=O)NC(CC(N)=O)c2ccc(NCC3CC3)c([N+](=O)[O-])c2)c1 (stereo not drawn)	5.4	?	4.0	-22.1%
Cc1cccc(C(=O)N/C(=C\c2ccco2)C(=O)N2CCCC2)c1	-3.8	23.0%	-3.4	10.5%
CCOc1ccc(NC(=O)CCN2CCN(S(=O)(=O)c3cc(Cl)ccc3OC)CC2)cc1	-2.4	2.62µM*	-1.8	?
COc1ccc(C2=NNC(c3cccnc3)=Nc3ccccc32)cc1	-9.4	6.57µM*	-4.1	-14.5%
CCOc1ccc(NC(=O)C2CCCN(S(=O)(=O)c3ccc4c(c3)CC(C)N4C(C)=O)C2)cc1 (stereo not drawn)	6.7	?	-3.3	?
O=C(Cc1c[nH]c2ccccc12)NCc1ccc2c(c1)OCO2	16.0	31.5%	18.7*	15.3%
CN1CCN(C(=O)c2ccc(-c3cccs3)s2)CC1	54.8*	254.7%	42.1*	106.6%
O=C(O)C1C2CCC(O2)C1C(=O)Nc1ccccc1Br (stereo not drawn)	-2.6	-28.5%	-1.5	-3.6%
Cc1ccccc1NC(=O)COC(=O)CCC(=O)c1cccs1	.	85.1%	.	?
CCOC1=NN(c2ncc(C(F)(F)F)cc2Cl)C(=O)/C1=C/N(C)C	-21.4	46.1%	-3.7	30.7%
CC1CCN(C(=O)c2ccc(COc3ccccc3Cl)o2)CC1	27.0	10.4µM*	18.9	?
COc1ccccc1N1CCN(C(=O)C2CCC(Cn3c(=S)[nH]c4ccccc4c3=O)CC2)CC1 (stereo not drawn)	-11.4	70.1%	-3.1	10.4µM*
Cc1ccc(C(C)c2c(C)c([N+](=O)[O-])cc(C)c2[N+](=O)[O-])cn1 (stereo not drawn)	-2.6	1.5%	-3.5	?
O=C1C=C(c2cc(F)ccc2F)C[C@@H](c2ccc(F)cc2)C1	.	?	.	2.33µM*
COc1ccccc1/C=C/C=N/N1CCN(c2ccccn2)CC1	-9.3	24.9%	-4.2	?
Cc1cc(OCC(=O)OCC(=O)c2ccc[nH]2)ccc1Cl	.	0.0%	.	-2.2%
SMILES	Shiga inhibitor	Pf growth 96h	Cycloheximide cs	Pf growth 48h
CCCCN(C(=O)c1ccc(-c2ccc(Cl)cc2)o1)c1c(N)n(CCC)c(=O)[nH]c1=O	.	-33.5%	.	?
CC(=O)c1ccccc1NCC(=O)Nc1ccc(C)cc1	60.8*	?	30.4*	11.0%
COc1ccc(/C=c2\sc3nc(=O)c(C)nn3c2=O)c(OC)c1	82.3	0.0%	7.7	11.0%
COc1cccc(OC)c1C(=O)Nc1cc(Cl)ccc1N1CCOCC1	-5.2	26.2%	2.5	0.0%
O=C1C=C(c2ccc3c(c2)oc2ccccc23)C[C@@H](c2ccc3c(c2)OCO3)C1	.	?	.	-4.9%
CCOC(=O)C1(CCOc2ccccc2)CCN(Cc2cccc(OC)c2OC)CC1	-25.4	10.4µM*	-2.1	?
O=C(Nc1ccc(CN2CCOCC2)cc1)c1ccco1	51.5*	59.1%	28.0*	234.0%
Cc1ccc(N2C(=O)NC(NS(=O)(=O)c3ccccc3)(C(F)(F)F)C2=O)cc1C (stereo not drawn)	-10.3	?	1.6	1.9%
O=c1oc2ccccc2cc1-c1nc2ccccc2o1	71.0*	1.5%	37.8*	43.9%
COc1ccc2cc(CCC(C)=O)ccc2c1	92.1*	95.2%[12.8 µM]	56.2*	55.2%[12.8 µM]
CC(C)C[C@H](NC(=O)[C@H](Cc1ccccc1)C[C@@H](O)[C@H](Cc1ccccc1)NC(=O)OC(C)(C)C)C(=O)N[C@@H](Cc1ccccc1)C(N)=O	-12.7	.	5.4	.
CC(C)(C)C(=O)Nc1nnc(SCC(=O)Nc2nccs2)s1	-3.2	3.5%	-1.1	?
Cc1cc(C)c(NC(=O)CN(CC(=O)O)CC(=O)O)c(C)c1Br	.	3.38µM*	.	-22.6%
COc1ccc(C(=O)NC2=NCCS2)cc1	67.7*	105.8%	72.7*	222.2%
CCc1ccccc1NC(=O)CSc1nc2n[nH]c(C)c2c(=N)n1-c1cccc(OC)c1	5.9	.	0.7	13.1µM*
O=C(CNS(=O)(=O)c1ccccc1)OCC(=O)c1ccc(OC(=O)c2ccccc2)cc1	32.1*	-1.0%	15.2*	6.7%
CN1CCC(=NOc2ccc([N+](=O)[O-])cc2)CC1	94.6*	68.1%	34.3*	62.2%
O=C1CC2(CCCC2)C(=O)N1CN1CCN(S(=O)(=O)c2ccc(Cl)c(Cl)c2)CC1	.	-9.2%	.	5.8%
CCc1nc2oc3ccc(C)cc3c(=O)c2cc1C(=O)OC	30.2*	220.8%	24.0*	173.4%
O=C(NC12CC3CC(CC(C3)C1)C2)c1cc(F)c(F)c(F)c1F	-2.4	10.0%	-1.7	1.1%
CC1CN(C(=O)c2ccc(COc3ccccc3Br)o2)CC(C)O1 (stereo not drawn)	5.4	?	-3.1	1.3%
Cc1ccc(CN2CC(=O)N3[C@H]4c5cc(Cl)ccc5OC[C@@H]4[C@H](c4ccccc4)[C@]3(C)C2=O)cc1	.	8.28µM*	.	6.57µM*
Cc1cc(C(=O)CN2C(=O)NC(C)(c3cccc(Br)c3)C2=O)c(C)n1Cc1ccco1 (stereo not drawn)	4.1	10.3%	1.9	1.47µM*
CN1CCCCc2c1[nH]c1ccccc1c2=O	-10.1	?	0.4	?
O=C(Nc1sc2c(c1C(=O)O)CCCC2)c1cccc(Cl)c1	98.0*	27.4%	50.5*	45.8%
SMILES	Shiga inhibitor	Pf growth 96h	Cycloheximide cs	Pf growth 48h
COc1ccc(CCNC(=O)C2CCCN(S(=O)(=O)c3ccccc3)C2)cc1 (stereo not drawn)	-5.0	50.9%	-1.3	?
Cc1ccccc1-c1nn(-c2ccc(F)cc2F)cc1CNCCCN(C)C	-8.2	?	-2.0	2.62µM*
O=C(CCNC(=O)c1ccccc1Cl)Nc1cc(S(=O)(=O)N2CCOCC2)ccc1N1CCCC1	3.9	-3.7%	-3.9	-14.1%
CN(Cc1nc2ccccc2n1C)S(C)(=O)=O	14.2	i	3.7	38.3%
COc1ccccc1C(=O)NNC(=O)C(=O)NC1CCCCC1	-7.3	1.1%	-5.9	4.1%
CCOC(=O)c1ccc(NC(=O)CCn2nnc3ccccc32)cc1	41.6	?	12.3*	-1.2%
COC(=O)Cn1c(=NC(=O)c2cccc(OC)c2)sc2cc(OC)ccc21	30.3	?	10.1	-0.5%
CCc1ccc2nc3n[nH]c(N)c3cc2c1	75.2*	371.5%	44.5*	294.9%
